ST2 inh: inhibitors of human ST2 (IL1RL1) binding to IL-33, primary screen, biochemical, AlphaLISA; 2.3% of 78,000 active; inhibition, % for hits at 17 µM; AID 1259354, 2018; AlphaLISA ST2-Fc/biotin-IL-33 interaction, 1 h; Interleukin-1 receptor-like 1 (Homo sapiens), Q01638; in the data active = inhibition above about 30%
Target sequence (Q01638 whole entry, looked up): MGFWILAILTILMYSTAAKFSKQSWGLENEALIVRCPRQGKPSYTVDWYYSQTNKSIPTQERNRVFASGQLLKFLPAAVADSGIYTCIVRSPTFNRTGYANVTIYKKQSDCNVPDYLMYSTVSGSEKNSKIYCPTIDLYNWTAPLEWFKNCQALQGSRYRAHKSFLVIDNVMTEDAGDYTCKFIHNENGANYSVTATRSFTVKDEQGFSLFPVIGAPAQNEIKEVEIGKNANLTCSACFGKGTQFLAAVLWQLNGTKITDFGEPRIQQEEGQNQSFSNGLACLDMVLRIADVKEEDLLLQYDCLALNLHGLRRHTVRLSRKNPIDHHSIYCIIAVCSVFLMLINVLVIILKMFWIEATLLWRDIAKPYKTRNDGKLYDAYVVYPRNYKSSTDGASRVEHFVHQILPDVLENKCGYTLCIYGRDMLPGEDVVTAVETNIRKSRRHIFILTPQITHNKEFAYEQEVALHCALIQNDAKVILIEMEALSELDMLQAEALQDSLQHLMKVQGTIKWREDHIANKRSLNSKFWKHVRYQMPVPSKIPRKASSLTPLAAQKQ
* marks the source's active call; other numbers are inactive results; i = inactive; ! = a repeat was not active. Many of the other results were omitted from the sample, so hits are more common in it than they were.

SMILES	ST2 inh
Cc1ccc(CN(CCCO)C(=O)c2ccc3ncsc3c2)s1	i
COc1ccc(-c2oc3ncn(Cc4ccccc4)c(=N)c3c2-c2ccc(OC)cc2)cc1	39.0%*
COc1ccc(/C=C(\C#N)c2nc3ccc(C)cc3[nH]2)cc1O	46.0%*
Cn1c(=O)c2c(nc(CN3CCN(c4ccc(F)cc4)CC3)n2CC(N)=O)n(C)c1=O	i
CCOc1ccc(C2Nc3ccccc3NC3=C2C(=O)CCC3)cc1 (stereo not given)	i
CC(NC(=O)c1c(F)cccc1F)c1nc2ccccc2[nH]1 (stereo not given)	i
CSc1ccc(C(Nc2ccccn2)c2ccc3cccnc3c2O)cc1 (stereo not given)	33.0%*
CCc1cc2c(=O)c(-c3nc4ccccc4s3)coc2cc1OC	i
Cn1cc(CN2C[C@@H]3C[C@H](C2)c2ccc(NC(=O)c4ccc(F)cc4)c(=O)n2C3)c2ccccc21	i
O=c1[nH]c(=O)c2nc3c(ccc4nsnc43)nc2[nH]1	i
CSc1ncccc1C(=O)N1CCC(C(Cc2ccccc2)N(C)C(=O)c2ccoc2C)CC1 (stereo not given)	i
Cc1c(C(=O)N(C)C)sc2[nH]c(=O)n(-c3ccc(F)cc3)c(=O)c12	i
COc1ccc(C(=O)Nc2cccc(C)c2)cc1OC	i
CC(=O)Nc1ccc(Nc2nc(C)cc(Nc3ccc(C)cc3)n2)cc1	i
N#C/C(=C\c1cccc(F)c1)c1nc(-c2cc3ccccc3oc2=O)cs1	i
c1ccc(CCCC2CN(Cc3cccnc3)CCO2)cc1 (stereo not given)	i
COC(=O)[C@@H]1C[C@@H](NC(=O)c2ccc(CN3CCC(C)CC3)o2)CN1C	i
O=C(Nc1ccc2oc(-c3ccc(F)cc3)nc2c1)c1ccccc1	i
COCC(=O)N1Cc2c(ncn2Cc2ccc(OC)cc2)C[C@H]1C(=O)OC	68.0%*
Cc1ccc(NS(=O)(=O)c2ccc([N+](=O)[O-])cc2)cc1	i
CC[C@@]12C[C@H]3C[C@@](O)(C1)C[C@](C(=O)NCCS(=O)(=O)CC)(C3)C2	i
COc1ccccc1OCc1nc(C#N)c(NCc2cccnc2)o1	i
CCN(Cc1nc(COC)no1)C(=O)C1CCCO1 (stereo not given)	i
COCC(=O)N1CCCN(Cc2cc3c(cc2OC)OCCCO3)CC1	i
O=C1NC(=Nc2ccccc2Cl)S/C1=C/c1cc2c(cc1Cl)OCO2	31.0%*
SMILES	ST2 inh
Cc1ccc(C2OC(=O)c3ccccc32)cc1Cl (stereo not given)	i
Cc1cnc(NC(=O)[C@@H]2C[C@@H]3CC[C@H]2C3)s1	i
O=C(Nc1ccc(N2CCOCC2)cc1)c1ccccc1	i
COCCCNC(=O)CSc1cc(=O)n(C)c2ccccc12	i
CC(=O)Nc1cccc(-c2cc(C(F)(F)F)cc3[nH]cnc23)c1	i
CC1=C(C(=O)Nc2ccc(Br)cn2)C(c2ccccc2)C2=C(CC(C)(C)CC2=O)N1 (stereo not given)	i
COc1cccc(C2C(N3C(=O)c4ccccc4C3=O)C(=O)N2c2ccc(C)c(C)c2)c1 (stereo not given)	i
Cc1ccc(S(=O)(=O)c2ccc(-c3ccc([N+](=O)[O-])cc3)cc2)cc1	31.0%*
O=C(Nc1ccc(Nc2ccccc2)cc1)C1CC1c1ccccc1 (stereo not given)	30.0%*
CCc1[nH]ncc1C(=O)N1C[C@H]2CC=C(C)C[C@H]2C1	i
COCc1cc(CN2CC3(CCNCC3)CC2C(=O)O)ccc1OC (stereo not given)	i
COc1ccc2nc3oc(C(=O)NCCCN4CCOCC4)cc3cc2c1	i
CCn1cc(C(=O)NCc2cccnc2-n2cnc3ccccc32)cn1	i
O=C(CNC(=O)c1cccs1)NC1CCCC1	i
CCN(CC)CC(=O)Nc1c(C(=O)c2ccccc2)oc2ccccc12	43.0%*
NC(N)=NS(=O)(=O)c1ccc(NC(=O)C2CCCCC2)cc1	i
COCCNC(=O)c1ccc(/C=C2\Sc3ccccc3N(Cc3ccc(F)cc3)C2=O)cc1	i
Nc1ccc(Oc2ccc(-c3nc(N)nc(N)n3)cc2)cc1	i
COc1cc(S(=O)(=O)Nc2ccccn2)ccc1Cl	i
Cc1nc2ccccc2c2c1C(=O)N(c1cccc(Cl)c1)C2=O	i
O=C(NCCCN1CCCCCC1)c1cc2cc3ccc(Cl)cc3nc2o1	44.0%*!
COc1ccccc1-n1nc(C(=O)O)c2ccccc2c1=O	i
Cc1ccc(NC(=O)c2ccc([N+](=O)[O-])cc2)cc1F	i
CN(Cc1ccccc1)C1(CNC2CCSCC2)Cc2ccccc2C1	i
O=C1S/C(=C/c2ccccc2)C(=O)N1CNc1cccc(F)c1	i
CCCN(CCC)S(=O)(=O)c1ccc(C(=O)Nc2nnc(-c3ccc(F)cc3)o2)cc1	i
Cc1ccc2ccc(C(Nc3ccccn3)c3ccc(N(C)C)cc3)c(O)c2n1 (stereo not given)	41.0%*
C=CCNc1nc(-c2ccc([N+](=O)[O-])cc2)nc2ccccc12	i
CCOc1ccc(-c2csc(/C(C#N)=C/c3ccc(OC)cc3)n2)cc1	54.0%*
Clc1ccccc1/C=C/C=Nc1ccc(N2CCOCC2)cc1	38.0%*

Assay outcomes from PubChem.
